Structures are written as SMILES. About 770 (0.77%) of roughly 100,000 compounds were called active. Cut-off read from the data, not from the text of the source: active = inhibition above about 50%; inactive = the rest. The entries come from a sample that favours actives as a whole.

This assay deals with Gag-Pol polyprotein (Human immunodeficiency virus type 1 group M subtype B (isolate HXB2)) (UniProt P04585). As to the kind of experiment: RNase H inhibition, HIV 1 Gag Pol polyprotein, FRET biochemical assay, screening (AID 372). The following applies: HIV-1 RT RNase H, FRET RNA/DNA substrate fluorescence; at 10 µM; hits give high values.
For the compound `COc1ccc(-c2ccc(/C=N/n3cnnc3)o2)c([N+](=O)[O-])c1`, the inhibition (usually the change of the read-out against control, counted positive when it falls) is 14% (inactive).
For `COc1ccc(/C=N/N(C)c2cc(C)nc(-c3ccccc3O)n2)cc1OC` the value was 18% (inactive).
For `CC(=O)N/N=C/c1ccc(-c2ccc([N+](=O)[O-])cc2Br)o1` the value was 13% (inactive); for `O=C(/C=C/c1ccco1)Nc1ccc2nn(-c3ccc(Cl)cc3)nc2c1`, 50% (active).
Then `Cc1cc(/C=C2/SC(=S)NC2=O)c(C)n1-c1ccccc1`, with 19% (inactive); and `CCN(CC)c1ccc(/C=C2/C(=O)NC(=O)N(Cc3ccco3)C2=O)c(OC)c1`, with 45% (inactive).
For `C=CCc1ccccc1OCCOc1ccc(Br)cc1/C=C(\C#N)C(N)=O`, the inhibition was 60% (active).
Regarding `O=C(Nc1nccs1)c1sc2ccccc2c1Cl`, the inhibition was 7% (inactive).
For `Cc1ccc(-c2nc(N/N=C/c3ccccc3)c3ccccc3n2)cc1` the value was 10% (inactive).
For `Cc1ccc(S(=O)(=O)Nc2cc(C)c(O)c(S(=O)(=O)c3ccc(C)cc3)c2)cc1` the value was 18% (inactive); for `O=C(CSc1nc2ccccc2s1)Nc1ccc(F)c([N+](=O)[O-])c1`, 2% (inactive); for `Clc1cc(-c2ccccc2)nc(-c2ccccc2)n1`, 24% (inactive).
For `Cc1ccc2nc3c(N)c(Cl)cc4c3c(c2c1)-c1ccccc1C4=O` the value was 56% (active); for `CCOCCOC(=O)C1=C(C)NC2=C(C(=O)CCC2)C1c1ccc(CC)cc1` (configuration not stated), 12% (inactive).
As to `CCc1ccc(-n2nc(C)c3c(C)cc(=O)oc32)cc1`, the inhibition was 7% (inactive).
Then `Cc1ccc2nc(-c3ccc(NC(=S)NC(=O)c4ccc(C)c(C)c4)cc3)oc2c1`, with 18% (inactive).
For `CCCN1C(=O)/C(=C\c2cccc(Cl)c2)SC1=S` the value was 19% (inactive).
For `O=C1NC(=S)N(c2ccccc2)C(=O)/C1=C/c1cccn1-c1ccc(Cl)cc1` the value was 52% (active); for `CCOc1cc(C(=O)Nc2ccc(-c3nc4ccc(C)cc4o3)cc2)cc(OCC)c1OCC`, 10% (inactive).
For the compound `COc1ccc(OC)c(C2NC(=S)NC(C)=C2C(=O)Nc2ccc(C)c(Cl)c2)c1` (configuration not stated), the inhibition is 15% (inactive).
Then `Cn1c(/C=C/c2cccc(Oc3ccccc3)c2)c([N+](=O)[O-])c(=O)n(C)c1=O`, with 54% (active); and `Brc1ccc(/C=N/Nc2ncnc3c2cnn3-c2ccccc2)cc1`, with 6% (inactive); and `CCN(CC)c1nc(-c2ccccc2)c2cc(Cl)ccc2n1`, with 12% (inactive).
For `Cc1cc2nn(-c3ccccc3)nc2cc1NC(=O)c1ccc(Cl)cc1Cl` the value was 41% (inactive).
For the compound `N#Cc1c(-c2ccco2)c2c([nH]c1=S)CCCC2`, the inhibition was 63% (active).
Regarding `CC1=C(C(=O)OC2CCCCC2)C(c2ccccc2[N+](=O)[O-])C2=C(CCCC2=O)N1` (configuration not stated), the inhibition is 10% (inactive).
With `CC1=NN(c2ccc(S(N)(=O)=O)cc2)C(=O)/C1=C\c1ccc(-c2ccc(Cl)c(C(=O)OC(C)C)c2)o1`, the inhibition was 59% (active).
Turning to `CCN1C(=O)/C(=C\c2cc(Cl)ccc2O)SC1=S`, the inhibition was 16% (inactive).
`CC(NC(=O)CSc1ncc(-c2ccccc2)[nH]1)c1ccccc1` (configuration not stated): the inhibition was 12% (inactive).
Consider `Cc1ccc(N2NC(=O)/C(=C/c3cc(I)cc(I)c3O)C2=O)cc1`, for which the inhibition is 0% (inactive).
Then `COc1ccc(CCNC(=O)COc2ccc(Br)cc2Cl)cc1OC`, with 53% (active); and `COc1cc(/C=N\NC(=O)CSc2nc3ccccc3o2)ccc1O`, with 25% (inactive).
As for `CC(C)c1ccc(/C=C2/C(=O)NN(c3ccccc3)C2=O)cc1`, the inhibition was 4% (inactive).
For the compound `O=[N+]([O-])c1ccc(Cl)c(C=Nn2c(-c3ccc(Cl)cc3Cl)n[nH]c2=S)c1`, the inhibition is 16% (inactive).
Then `Cc1ccc2nc(-c3ccc(C)c(NC(=S)NC(=O)c4cccc(F)c4)c3)oc2c1`, with 52% (active).
Take `Clc1ccccc1OCCCn1ccnc1`: the inhibition is 0% (inactive).
For `O=C(/C=C/c1ccc(-c2ccccc2[N+](=O)[O-])o1)Nc1ccc(-c2nc3ccccc3o2)cc1` the value was 45% (inactive); for `CCCOc1ccc(C(=O)NCc2ccccc2)cc1`, 6% (inactive); for `O=C1C=CC(=NS(=O)(=O)c2cccc([N+](=O)[O-])c2)C=C1`, 45% (inactive).
For `CCc1ccc2oc(-c3ccc(NC(=S)NC(=O)c4cccc(Cl)c4)cc3)nc2c1`, the inhibition was 17% (inactive).
Then `C=C(C)COc1ccc2oc(-c3ccccc3)c(C(=O)OCC)c2c1`, with 0% (inactive); and `Cc1nc2n(CC(=O)N3CCOCC3)c3ccccc3n2n1`, with 1% (inactive); and `CCOC(=O)C(=Cc1cc(OC)c(O)c([N+](=O)[O-])c1)C(=O)OCC`, with 5% (inactive).
Then `CCOc1ccc(C(=O)Nc2cccc(S(N)(=O)=O)c2)cc1Br`, with 4% (inactive); and `COC(=O)C1=C(C(=O)OC)SC(=C2C(=S)C(C)(C)Nc3ccc(C(c4ccccc4)(c4ccccc4)c4ccccc4)cc32)S1`, with 53% (active).
Then `CCCC1CCc2c(sc(N)c2C#N)C1` (configuration not stated), with 39% (inactive); and `CC1CCN(Cc2c(O)ccc3c(=O)c(-c4ccc(Cl)cc4)coc23)CC1`, with 0% (inactive).
Turning to `COc1cc(C(=O)N/C(=C/c2ccco2)C(=O)Nc2ccccc2)cc(OC)c1OC`, the inhibition was 9% (inactive).
Then `CCN(CC)C(=O)C(=O)N/N=C/c1ccco1`, with 5% (inactive); and `CC(=O)Nc1ccc(NS(=O)(=O)c2ccc(C)cc2C)cc1`, with 2% (inactive).
Consider `Cc1ccc(/C(O)=C/c2nc3ccc([N+](=O)[O-])cc3oc2=O)o1`, for which the inhibition was 10% (inactive).
Then `CC(C)(O)C#CCN1CCOCC1`, with 0% (inactive); and `O=C(Nc1ccc2oc(-c3ccccc3)nc2c1)c1ccc2c(c1)OCCO2`, with 11% (inactive).
Turning to `N#C/C(=C/c1ccc(-c2ccccc2[N+](=O)[O-])o1)C(=O)NCc1ccccc1`, the inhibition is 27% (inactive).
Take `O=C(COc1cccc(Cl)c1)N/N=C\c1ccc(O)cc1`: the inhibition is 1% (inactive).
Then `O=C1N=c2ccc(Br)cc2=C1c1sc(=O)n(-c2cccc(Cl)c2)c1S`, with 50% (active); and `COC(=O)Cn1cc(/C=C2\C(=O)NC(=S)N(c3cccc(Cl)c3)C2=O)c2ccccc21`, with 4% (inactive).
For `Cc1ccc2nc(-c3ccc(NC(=O)Cc4ccccc4)cc3)sc2c1` the value was 52% (active).
For the compound `CCCCNc1ccc2c3c(cc(=O)n2C)-c2ccccc2C(=O)c13`, the inhibition is 8% (inactive).
As to `Cc1ccc(NC(=O)/C=C/c2cccc(C(F)(F)F)c2)cc1`, the inhibition was 12% (inactive).
As for `O=C(/C=C/c1ccccc1)Nc1ccc(-c2nnc(-c3ccco3)o2)cc1`, the inhibition was 0% (inactive).
Regarding `O=C1NC(=O)N(Cc2ccco2)C(=O)/C1=C\c1ccc(-c2ccc(Br)cc2)o1`, the inhibition was 53% (active).
Then `Cc1ccc(N=Cc2c(O)n(Cc3ccccc3)c(=O)[nH]c2=O)cc1`, with 46% (inactive); and `CCOc1ccccc1N=CC1=C(O)CC(c2ccccc2)CC1=O` (configuration not stated), with 6% (inactive); and `Cc1sc(NC(=O)/C=C/c2ccc(Cl)cc2Cl)c(C(N)=O)c1C`, with 26% (inactive).
`Cc1cccc(C)c1NC(=O)c1ccc(-c2ccc(Cl)cc2Cl)o1`: the inhibition was 28% (inactive).
On to `Cc1ccc(N(CC(=O)NCCOc2ccc(F)cc2)S(=O)(=O)c2ccccc2)cc1C`, for which the inhibition was 5% (inactive).
In the case of `COc1cc(C2C(C(=O)Nc3cccc(C)n3)=C(C)NC3=C2C(=O)CC(C)(C)C3)cc(OC)c1OC` (configuration not stated), the inhibition was 7% (inactive).
In the case of `O=C(Nc1ccccc1)ON=C1c2ccccc2-c2ccccc21`, the inhibition is 42% (inactive).
On to `CCc1nnc(NC(=O)CCCOc2ccc(Cl)cc2Cl)s1`, for which the inhibition is 1% (inactive).
Then `O=S(=O)(Nc1cccc(I)c1)c1ccc2ccccc2c1`, with 52% (active); and `COc1ccc(OC(C)C(=O)Nc2ccc(F)cc2)cc1` (configuration not stated), with 0% (inactive).
Then `COc1cc(NC(=O)c2ccc(Cl)cc2Cl)ccc1NC(=O)c1cc2ccccc2o1`, with 21% (inactive); and `NC(=O)CSc1nc(-c2ccccc2)c(-c2ccccc2)o1`, with 37% (inactive).
Take `O=C(Nc1ccc(S(=O)(=O)N2CCCCC2)cc1)c1ccccc1Cl`: the inhibition is 57% (active).
Take `CCCOc1ccccc1/C=N/NC(N)=O`: the inhibition is 0% (inactive).
In the case of `COc1ccc(-n2cnc(N)c2C(=O)c2cccc([N+](=O)[O-])c2)cc1`, the inhibition is 1% (inactive).
Then `O=C1NC(=O)N(Cc2ccco2)C(=O)/C1=C\c1ccc(-c2ccc([N+](=O)[O-])cc2)o1`, with 17% (inactive); and `Cc1ccc(N2NC(=O)/C(=C/c3ccc(O)c(O)c3)C2=O)cc1C`, with 52% (active); and `CC(=O)Nc1ccc(-c2nc(-c3ccccc3)c3cc(NC(C)=O)ccc3n2)cc1`, with 8% (inactive).
For `C=CCN(c1ccccc1C(=O)O)S(=O)(=O)/C=C/c1ccccc1` the value was 6% (inactive); for `COC(=O)CCc1cc(C(C)(C)C)c(O)c(C(C)(C)C)c1`, 0% (inactive).
For `CCOc1c(Br)cc(/C=C2N=C(/C=C/c3ccccc3)OC/2=O)cc1OC` the value was 9% (inactive).
In the case of `COc1ccc2c(c1OC)C(=O)OC2Nc1cccc([N+](=O)[O-])c1` (configuration not stated), the inhibition is 1% (inactive).
With `COc1ccc(CC(=O)Nc2ccc(Br)cc2C)cc1OC`, the inhibition was 50% (active).
With `Oc1ccccc1-c1nc(-c2ccccc2)c(-c2cccs2)[nH]1`, the inhibition was 12% (inactive).
As to `O=c1c2c3c(sc2ncn1/N=C/c1ccc(Br)o1)CCCC3`, the inhibition is 25% (inactive).
On to `O=C1C=CC(=O)C(c2cccc(C(F)(F)F)c2)=C1`, for which the inhibition is 71% (active).
For the compound `CCOC(=O)C1=C(C)N=c2s/c(=C\c3ccc(-c4cc(C)c(C)c([N+](=O)[O-])c4)o3)c(=O)n2C1c1ccc(N(C)C)cc1` (configuration not stated), the inhibition is 56% (active).
For `CC1=C(C#N)C(=O)NC(=O)/C1=C\c1ccc(-c2cc(C)c(C)cc2[N+](=O)[O-])o1`, the inhibition is 56% (active).
Consider `CCOC(=O)c1c2c(n(-c3ccccc3)c1C)C=C(Br)C(=O)C2=O`, for which the inhibition was 58% (active).
Then `O=C(NC(=S)Nc1cc([N+](=O)[O-])ccc1Cl)c1ccccc1Br`, with 18% (inactive); and `Cc1ccc(C)c(NS(=O)(=O)c2cc(Cl)ccc2Cl)c1`, with 47% (inactive).
Then `O=C(Nc1ccccc1C#Cc1ccccc1)c1ccc(-c2ccccc2)cc1`, with 0% (inactive); and `CCOc1cc(C=O)cc(Cl)c1OCc1ccc([N+](=O)[O-])cc1`, with 54% (active).
For `S=C(NCCOc1cccc2ccccc12)Nc1cccc2ccccc12` the value was 45% (inactive); for `CC(=O)c1ccc(NC(=S)NC(=O)c2ccc(Br)cc2)cc1`, 0% (inactive); for `Fc1cccc(-c2nnc(SC(c3ccccc3)c3ccccc3)n2-c2ccccc2)c1`, 13% (inactive).
Take `COc1ccc(C(=O)Nc2ccc(I)cc2Cl)cc1OC`: the inhibition is 8% (inactive).
Consider `Cc1cccnc1NC(=O)Nc1cccc(F)c1`, for which the inhibition is 7% (inactive).
For `CC(=O)c1cccc(NC(=O)CC2S/C(=N\N=C(/C)c3ccc(Cl)cc3)NC2=O)c1` (configuration not stated) the value was 13% (inactive); for `CC(/C=C/c1ccco1)=N/NC(=O)COc1cccc(Cl)c1`, 14% (inactive).

Values taken from PubChem BioAssay AID372 (MTDP, 2006).
